Efflux pump mplx: inhibitors of Candida efflux pumps in yeast, primary screen, S. cerevisiae, Nile Red, multiplex; actives 0.44% (n = 330,000); S. cerevisiae Candida pump triplex; inhibition, % at 10 µM; AID 485275, 2010;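 active means plate passing quality check with inhibition over a set limit, or well fluorescence over plate mean plus 4 SD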;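 further: Nile Red retained in pooled yeast measured as flow cytometry median fluorescence; 0% = buffer negative control and 100% = Enniatin B positive control; higher means more Nile Red kept so more efflux inhibition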
ATG4B inhibitor: ATG4B protease inhibitors, primary screen, biochemical, fluorescence, uHTS; Cysteine protease ATG4B (Homo sapiens), Q9Y4P1; ATG4B cleavage of LC3-PLA2, NBD-HPC fluorescence, 1 h; inhibition, % at 8.33 µM; actives 0.51% (n = 340,000); in the data active means inhibition above about 40%
Target sequence (Q9Y4P1 whole entry, looked up): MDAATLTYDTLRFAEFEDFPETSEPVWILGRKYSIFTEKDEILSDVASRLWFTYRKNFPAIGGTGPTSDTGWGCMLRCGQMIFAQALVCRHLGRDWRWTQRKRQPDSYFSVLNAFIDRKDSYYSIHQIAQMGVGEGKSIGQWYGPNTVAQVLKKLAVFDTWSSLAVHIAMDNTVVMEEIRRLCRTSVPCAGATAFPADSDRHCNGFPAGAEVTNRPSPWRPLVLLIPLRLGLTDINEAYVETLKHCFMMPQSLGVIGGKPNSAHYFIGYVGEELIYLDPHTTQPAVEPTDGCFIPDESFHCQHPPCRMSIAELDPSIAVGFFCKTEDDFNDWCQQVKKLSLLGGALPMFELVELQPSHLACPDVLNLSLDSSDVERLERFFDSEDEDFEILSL
GRK2 inh: compounds blocking aptamer binding on GRK2 – biochemical, human GRK2, bead flow cytometry, HTS, primary screen | Beta-adrenergic receptor kinase 1 (Homo sapiens), P25098 | FAM-aptamer displacement from GRK2 | inhibition of aptamer binding, % at 10 µM | actives 0.59% (n = 330,000);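 active means inhibition of aptamer binding above 40%, roughly 3 SD of noise, on plates passing a quality check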;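 further: median bead fluorescence of bound FAM aptamer so fluorescent compounds give negative values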
CR mimetic SO: reduction of superoxide in aged yeast, primary screen, HTS. S. cerevisiae aged cells, superoxide DHE fluorescence; stronger effect = lower value. superoxide response (% of plate mean), % at 10 µM. actives 0.18% (n = 330,000);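 active means superoxide response under a set limit, about three screen SD below normal, cut at about 65% in these data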;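 further: yeast aged for seven days with compound at 30 °C before DHE staining; 100% = average MFI of all compound-treated wells on the plate with controls excluded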
GRK2 CP1: GRK2 aptamer-displacing inhibitors, retest, confirmation, biochemical, cherry pick 1, bead flow cytometry | shares compounds with GRK2 inh | bead-bound GRK2, FAM-aptamer displacement | aptamer displacement, % at 10 µM | actives 4% (n = 2,000);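 active means aptamer displacement above 40%, near three times the noise of non-fluorescent compounds, on plates passing quality checks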;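 further: negative values mostly reflect intrinsic compound fluorescence rather than true enhancement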
Aptamer quench: fluorescent aptamer quenching in GRK2 counter-screen dose response. 110 tested, under 10 active. Fluorescent RNA aptamer beads, flow cytometry; stronger effect = higher value. fluorescence change (kMESF span), kMESF (test concentration not listed). shares compounds with GRK2 inh;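 active means compounds whose bead fluorescence drops by more than 37 kMESF across the dose range, marking them as dye quenchers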
FAM quench CP1: aptamer fluorescence quenching in GRK2 counter-screen; shares compounds with GRK2 inh; Carboxyfluorescein RNA aptamer on beads, flow cytometry quenching; stronger effect = lower value; fluorescence response (% of DMSO), % at 10 µM; 2,000 tested, under 10 active;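 active means compounds that quench the bead-bound fluorescent RNA probe, cutting fluorescence to under half of the solvent control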;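 further: counterscreen run without GRK2 so only probe quenching by compound is measured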
GRK2 CP2: GRK2 aptamer-displacing inhibitors, hit retest, confirmation, biochemical, cherry pick 2, bead flow cytometry. shares compounds with GRK2 inh. bead-bound GRK2, FAM-aptamer displacement. inhibition of aptamer binding, % at 10 µM. 360 tested, under 10 active. AID 504782, 2011;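 active means inhibition of aptamer binding above 40%, about triple the noise seen with nonglowing compounds, on plates passing quality control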;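 further: negative values mostly come from compounds that fluoresce themselves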
FAM quench SP: aptamer fluorescence quenching in GRK2 counter-screen | shares compounds with GRK2 inh | carboxyfluorescein RNA aptamer beads, flow cytometry quenching; stronger effect = lower value | fluorescence response vs DMSO, % at 10 µM | 360 tested, under 10 active;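 active means response vs DMSO under 50%, meaning signal dropped by over half, treated as fluorescence quencher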;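 further: labelled aptamer on streptavidin beads without GRK2 as a quench counter-screen; 100% = bead fluorescence of DMSO wells and lower means quenching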
* hit, by the source's call; i = inactive; . = not tested or not shown. Only some compounds are listed: those with a hit (about 1.6% of all), similar ones and a draw of the others.

SMILES | Efflux pump mplx | ATG4B inhibitor | GRK2 inh | CR mimetic SO | GRK2 CP1 | FAM quench CP1 | others
CCOC(=O)N1CCN(C(=O)CCC(=O)N2CCOc3ccc(C)cc32)CC1 | 0 | 0 | 93* | 109 | -2 | 98
Cc1onc(-c2ccccc2Cl)c1C(=O)NNC(=O)c1ccccc1F | 0 | -5 | 0 | 99 | . | .
CC1(C)NC(=O)N(CCCCOc2ccc(Cl)cc2)C1=O | 0 | -2 | 70* | 113 | -3 | 97
CC(C)Oc1ccc(CNCC2(O)CCOC(C)(C)C2)cc1 (configuration not stated) | 0 | -3 | 57* | 87 | -2 | 101
Cc1ccc(S(=O)(=O)N2C[C@@H]3[C@H]4CC[C@H](C4)[C@@H]3[C@@H](C)[C@H]2C#N)cc1 | 0 | 0 | 20 | 104 | . | .
O=C(Nc1ccc(Cl)c(Cl)c1)c1ccccc1 | 0 | 8 | 0 | 96 | . | .
CC(NC(=O)CCC(=O)NC(C)c1ccccc1)c1ccccc1 (configuration not stated) | 0 | 0 | 2 | 99 | . | .
CCN1CCCC1Cn1cnc2c([nH]c3cccc(Cl)c32)c1=O (configuration not stated) | 0 | 5 | 0 | 105 | . | .
NS(=O)(=O)c1ccc(CCNC(=O)c2ccccc2-c2ccccc2)cc1 | 0 | -2 | 82* | 102 | -5 | 100
COc1ccc(O)c(/C=N/NC(=O)c2cc(=O)[nH]c3ccccc23)c1 | 0 | -13 | 68* | 85 | 0 | 102
COC(=O)c1cccc2c1NC(=O)C2=O | 0 | 0 | 71* | 107 | 1 | 103
O=C1C2CC=CCC2C(=O)N1Cc1ccccc1Cl (configuration not stated) | 0 | -9 | 42* | 84 | . | . | GRK2 CP2=19;FAM quench SP=112
CCOc1ccccc1NC(=O)CN1CCC(NC(=O)c2ccccc2)CC1 | 0 | 4 | 0 | 91 | . | .
Cn1cnc2c(=O)[nH]cc([N+](=O)[O-])c21 | 0 | -5 | 2 | 108 | . | .
O=C(Nc1ccc2c(c1)OCO2)Nc1ccc(Cl)cc1Cl | 0 | -2 | 92* | 99 | -5 | 94
CC(NC(=O)COC(=O)c1c[nH]c2ccccc12)c1ccccc1 (configuration not stated) | 0 | -7 | 31 | 95 | -1 | 100
NC(=O)C1CCCN(C(=O)c2ccc(NC(=O)c3cccs3)cc2)C1 (configuration not stated) | 0 | -7 | 0 | 159 | . | .
Cc1ccc(C(C)(O)CS(=O)(=O)Cc2ccccc2)cc1 (configuration not stated) | 0 | -6 | 4 | 97 | . | .
CCOc1ccc(NC(=O)CN(C)C(=O)c2cc(-c3ccco3)nc3ccccc23)cc1OCC | . | -9 | . | . | 1 | 96
O=c1c(Cc2c(F)cccc2Cl)c(O)ccn1CCc1c[nH]c2ccccc12 | 0 | -6 | 1 | 113 | . | .
O=C(N/C=C/c1ccccc1)c1ccccc1 | 0 | 6 | 2 | 94 | . | .
COc1cc(-c2nc(-c3ccc(NC(=O)c4ccc(Br)o4)cc3)no2)cc(OC)c1OC | 0 | -11 | 82* | 69 | -2 | 99
Cc1onc(-c2ccccc2)c1C(=O)NCC1CCCO1 (configuration not stated) | 0 | -7 | 91* | 92 | -2 | 99
COc1ccc(-c2c(C#CC(C)(C)O)c3ccccc3n2C)cc1 | 0 | -3 | 94* | 78 | . | . | GRK2 CP2=-11;FAM quench SP=96
O=C(COc1ccc(S(=O)(=O)N2CCCC2)cc1)NCc1ccco1 | 0 | -9 | 0 | 119 | . | .
SMILES | Efflux pump mplx | ATG4B inhibitor | GRK2 inh | CR mimetic SO | GRK2 CP1 | FAM quench CP1 | others
Cc1ccc2oc(=O)c3cnn(CC(=O)NCCN(C)C)c3c2c1 | 0 | -4 | 1 | 87 | . | .
CCN1CCc2c(sc(NC(=O)c3ccc(S(=O)(=O)N(C)c4ccccc4)cc3)c2C(=O)NC)C1 | 0 | 0 | 2 | 91 | . | .
O=C(C[n+]1cc(Br)cc2ccccc21)c1ccccc1 | 0 | 8 | 45* | 98 | 3 | 105
Cc1ccc(N(C(=O)c2ccc(S(=O)(=O)N3CCCC3)cc2)C2C=CS(=O)(=O)C2)cc1 (configuration not stated) | 0 | -4 | 0 | 110 | . | .
Cc1cc(C(=O)Nc2ccc(Cl)cc2)on1 | 0 | -2 | 2 | 115 | . | .
Clc1ccc(C=NNc2ccccn2)c(Cl)c1 | . | 2 | . | . | . | .
COc1cnn(-c2ccc(C)cc2)c(=O)c1Br | 0 | -5 | 30 | 98 | 0 | 94
O=C(CNC1CC1)Nc1cc(C(F)(F)F)ccc1Cl | 0 | -5 | 1 | 102 | . | .
O=c1[nH]c(CN2CCN(C/C=C/c3ccccc3)CC2)nc2ccccc12 | 0 | -13 | 2 | 113 | . | . | GRK2 CP2=19;FAM quench SP=98
O=C(Nc1ccccc1)/C(=C\c1ccccc1)NC(=O)c1ccco1 | 0 | -1 | 2 | 92 | . | .
COc1ccc(C2NC(c3ccc(OC)cc3)C(c3ccccc3)C(=O)C2c2ccccc2)cc1 (configuration not stated) | -1 | -9 | 1 | 88 | . | .
CCOC(=O)C1(Cc2cccc(F)c2)CCN(CC(O)CO)CC1 (configuration not stated) | 0 | -1 | 78* | 90 | -1 | 103
O=C(O)Cc1ccc2ccc3ccccc3c2c1 | 0 | 20 | 0 | 112 | . | .
Cc1cc(NC(=O)c2ccccc2C)n(-c2cccc(F)c2)n1 | 0 | 6 | 100* | 92 | 1 | 103
